These results are taken from PubChem BioAssay (NCI).

Compounds without any hit were thinned out: in the full panel of roughly 79,000, 15% have a hit. A number with no mark means an inactive call. Activity calls are given as the source filed them. Rule as the data show it: active = growth inhibition above about 70%; inactive = the rest.

The test can be described thus: NCI Yeast Anticancer Drug Screen. Data for the rad50EPP+ strain (AID 151).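 Also: 0% = growth of vehicle-treated control cultures.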 As to conditions: S. cerevisiae rad50 mutant strain, stronger effect = higher value. The protocol: Growth inhibition of yeast strains with defined genetic alterations is measured as a screen for potential anti-cancer activity. Selected strains with alterations in DNA damage repair or cell cycle control were exposed to compounds and growth inhibition was measured relative to vehicle treated controls. The strain used in this assay is rad50EPP+

Take `CCCCCCNCCCNc1c2ccccc2nc2cccc([N+](=O)[O-])c12`: the growth inhibition runs as follows: (at 1.2 µM) -1%; (at 3.7 µM) 5%; (at 11.0 µM) 26%; (at 33.0 µM) 67%; (at 100.0 µM) 94% (active).
The matching figures for `CCCCCCCCCCCNC=O`: -14%, -11%, 0%, 15% and 97% (active).
The matching figures for `O=[N+]([O-])c1cc(Cl)ccc1S(=O)(=O)c1ccc(Cl)cc1[N+](=O)[O-]`: -6%, 20%, 55%, 72% (active) and 64%.
The matching figures for `CNC(=S)N/N=C(/C)CCC/C(C)=N/NC(=S)NC`: -9%, 17%, 37%, 59% and 43%.
As for `CC1(C)CC(=O)C(C=NC(=S)C(N)=S)=C(O)C1`, the growth inhibition (at 1.2 µM) is -43%; the growth inhibition (at 3.7 µM) is -49%; the growth inhibition (at 11.0 µM) is -46%; the growth inhibition (at 33.0 µM) was -51%; the growth inhibition (at 100.0 µM) was -25%.
Consider `C[C@H](CCC1=NC(C)(C)CO1)C1CCC2[C@@H]3C(O)C[C@@H]4CC(O)CC[C@]4(C)C3CC[C@@]21C` (stereo not given in full), for which the growth inhibition reads like this: (at 1.2 µM) -4%; (at 3.7 µM) -3%; (at 11.0 µM) -3%; (at 33.0 µM) -4%; (at 100.0 µM) 25%.
Regarding `CC(=O)NC(c1nc2cc(C)c(C)cc2[nH]1)c1nc2cc(C)c(C)cc2[nH]1`, the growth inhibition reads like this: (at 1.2 µM) -1%; (at 3.7 µM) 7%; (at 11.0 µM) 1%; (at 33.0 µM) 19%; (at 100.0 µM) 47%.
As for `Cc1ccc(Nc2n[nH]c(=S)s2)c(C)c1`, the growth inhibition is, setting by setting: (at 1.2 µM) -45%; (at 3.7 µM) -33%; (at 11.0 µM) 23%; (at 33.0 µM) 56%; (at 100.0 µM) 51%.
